Results from PubChem BioAssay AID1852 (Sanford-Burnham Center for Chemical Genomics, 2009).
In all, about 2,500 compounds went through this assay and about 1,100 (44%) were called active.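 The calls were made as follows: active = inhibition above 50% at 4 µM in the single-point screen; inactive = inhibition of 50% or less.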 So high a share suggests a set chosen from earlier hits. This is one part of the list.

Assay: TNF-a-driven NF-kB reporter inhibitors, primary screen, selectivity assay for NOD1/NOD2 signaling inhibitor project, cell-based, HEK293T NF-kB-Luc, luminescence (AID 1852)
Conditions: TNF-a induced, 14 h, at 4 µM, stronger effect = higher value
With `CC(Oc1ccc(Br)cc1)C(=O)Nc1nc(-c2ccccn2)cs1` (centres undefined) the inhibition was 90.7% (active). In the case of `Cc1cccc(-n2[nH]c3c4c(ccc3c2=O)C(=O)c2ccccc2C4=O)c1`, the inhibition is reported as 37.6% (inactive). For `O=C(NC1CCCCC1)N1CCN(c2nc(-c3ccccc3)cs2)CC1`, the inhibition was 48.4% (inactive). With `CC(C)c1ccc(-n2c(-c3ccccc3)c[n+]3c2CCc2ccccc2-3)cc1` the inhibition was 86% (active). With `COc1cc(/C=C/C(=O)c2ccc(NS(=O)(=O)c3ccc(C)cc3)cc2)cc(OC)c1O` the inhibition was 78.9% (active). For `CCC(NC(=O)c1ccc2nc(Cc3ccc(OC)cc3)oc2c1)c1ccncc1` (centres undefined), the inhibition was 34% (inactive). With `COc1ccc(NC(=O)CN(C)C(=O)c2ccccc2OC)cc1` the inhibition was -11.8% (inactive). For `O=C(NC(=S)N1CCN(Cc2ccc3c(c2)OCO3)CC1)c1cccc(Br)c1`, the inhibition was 76.1% (active). In the case of `Cc1nc([N+](=O)[O-])c(Br)n1Cc1ccccc1`, the inhibition is reported as 22.9% (inactive). With `Nc1c(Cl)ncnc1N/N=C/c1ccccn1` the inhibition was 109% (active). In the case of `CC(/C=C1\SC(=S)N(c2ccc(C(=O)O)cc2)C1=O)=C\c1ccccc1`, the inhibition is reported as 3.6% (inactive). In the case of `C/C(=N\NC(=O)C(c1ccccc1)c1ccccc1)c1ccccn1`, the inhibition is reported as 103% (active). In the case of `O=C(OCn1ncc(Cl)c(Cl)c1=O)c1ccccc1Cl`, the inhibition is reported as 94.2% (active). For `O=C1CSc2ccc(C(=O)Nc3cccc(S(=O)(=O)Nc4ccc(Br)cc4)c3)cc2N1`, the inhibition was 63.4% (active). In the case of `Cc1ccc(S(=O)(=O)CC#CCOC(=O)c2ccc([N+](=O)[O-])cc2)cc1`, the inhibition is reported as 91.4% (active). With `CCCN(CCC)c1ncnc2nc[nH]c12` the inhibition was 83.4% (active). For `CCOc1ccccc1-n1c(SCC(=O)Nc2ccccc2C(=O)O)nc2ccccc2c1=O`, the inhibition was -2.7% (inactive). With `CCOc1ccc(C(=O)NC2CCN(C(=O)Nc3ccccc3OC)CC2)cc1` the inhibition was 14.2% (inactive). For `Cc1cccc(NC2=C/C(=N/S(=O)(=O)c3cccs3)c3ccccc3C2=O)c1`, the inhibition was 63.9% (active). For `O=C(CCl)Nc1cn(-c2ccccc2)nc1-c1ccc(F)cc1`, the inhibition was -16.2% (inactive). For `CCc1cccc(CC)c1NC(=O)CN1CCc2cc(OC)c(OC)cc2C1`, the inhibition was 23.9% (inactive). In the case of `CN(C(=O)COc1ccccc1C(=O)NCCOc1ccccc1)c1ccccc1`, the inhibition is reported as 17.7% (inactive). With `Cc1ccc(C)c(N2CCN(C(=O)C34CC5CC(C3)CC(n3nnc(C)n3)(C5)C4)CC2)c1` the inhibition was 25.2% (inactive). In the case of `Nc1nccc(-c2ccc(-n3cnc4ccccc43)cc2)n1`, the inhibition is reported as 67% (active). For `CC(C)COc1ccc(C(=O)Nc2sc3c(c2C(=O)O)CC(C)(C)OC3)cc1`, the inhibition was 35.4% (inactive). With `Cc1ccc(S(=O)(=O)NC(C(=O)N2CCOCCOCCOCC2)C(C)C)cc1` (centres undefined) the inhibition was 15.4% (inactive). In the case of `COc1ccc(-c2nc(CN3CCN(c4ncnc5ccccc45)CC3)c(C)o2)c(OC)c1`, the inhibition is reported as 23.9% (inactive). With `O=c1cc(CSc2ccc(Cl)cc2)nc(-c2ccccn2)[nH]1` the inhibition was 102% (active). In the case of `O=C(Nc1ccccc1)C1=C(c2ccccc2)S(=O)(=O)CCS1(=O)=O`, the inhibition is reported as 60.9% (active). For `COC(=O)c1ccc2nc(Nc3nc4c(F)cc(F)cc4s3)sc2c1`, the inhibition was 35.5% (inactive). In the case of `N#CC(C#N)=C(Nc1ccc(F)cc1)SCc1cccc(Br)c1`, the inhibition is reported as 54.7% (active). For `COc1ccc(-n2cnc3c(sc4nc(N5CCOCC5)c5c(c43)CCCC5)c2=O)cc1`, the inhibition was 46.4% (inactive). In the case of `Cc1cccc(CSc2cccc3cccnc23)c1`, the inhibition is reported as 104% (active). For `COc1ccc(CNc2ncnc3sccc23)cc1OC`, the inhibition was 50.2% (active). For `CN(c1ccc(C(=O)Nc2ccccc2C(=O)N2CCOCC2)cc1)S(C)(=O)=O`, the inhibition was 16.2% (inactive). For `Cc1cc(OCc2ccc(C(=O)Nc3ccc(C(=O)O)cc3)o2)ccc1Cl`, the inhibition was -32.8% (inactive). In the case of `COc1ccc(/C=C/C(=O)C2CC2)cc1Cn1nc(C)c([N+](=O)[O-])c1C`, the inhibition is reported as 36.6% (inactive). In the case of `COc1ccc(Nc2nc(NCC3CCCO3)c3ccccc3n2)c(OC)c1` (centres undefined), the inhibition is reported as 31.4% (inactive). With `Cc1cc(C)cc(NC(=O)/C=C/c2ccc([N+](=O)[O-])s2)c1` the inhibition was -10.2% (inactive). In the case of `CCC(C)Cn1c(C)nc2ccccc21` (centres undefined), the inhibition is reported as 28% (inactive). For `Cc1ccc(NC(=O)c2ccccc2NS(=O)(=O)c2ccc(Cl)s2)cc1S(=O)(=O)N1CCOCC1`, the inhibition was 84.3% (active). In the case of `COc1cc(/C=C2/C(=O)NN(c3ccc(Cl)cc3)C2=O)cc(Br)c1O`, the inhibition is reported as -1.7% (inactive). With `O=C(CCCN1C(=O)/C(=C/c2ccccc2Cl)SC1=S)NNC(=O)c1ccncc1` the inhibition was 87% (active). For `Cc1ccc2c(C(=O)CCl)c(C)[nH]c2c1`, the inhibition was 83.2% (active). In the case of `O=C(Nc1nc(-c2ccccc2)cs1)c1ccc2c(=O)n3c(nc2c1)CCCCC3`, the inhibition is reported as 106% (active). With `COc1cc(/C=C/c2ccc3cccc(O)c3n2)cc(Cl)c1OC` the inhibition was -19.5% (inactive). For `O=C(OCC(=O)N1CCOCC1)c1ccccc1Br`, the inhibition was 0.9% (inactive). With `Cc1ccc(S(=O)(=O)N2CCN(c3ncnc4sccc34)CC2)cc1` the inhibition was 52.6% (active). For `CC(C)(C)NC(=S)N/N=C/c1cc(Br)c(O)c(Br)c1`, the inhibition was 34.5% (inactive). With `CCC(C)(C)c1ccc(OCCCC[n+]2cccc(C)c2C)c(C(C)(C)CC)c1` the inhibition was 18.8% (inactive). With `Cc1ccc(C(=O)Nc2ccccc2N2CCCCC2)cc1[N+](=O)[O-]` the inhibition was -17.9% (inactive). For `COc1ccc(S(=O)(=O)Nc2ccccc2C(=O)Nc2nc(-c3ccc(F)cc3)cs2)cc1OC`, the inhibition was 81.4% (active). For `CC1CN(CCCCOc2ccc(Cl)c3ccccc23)CC(C)O1` (centres undefined), the inhibition was 8.2% (inactive). With `O=C(NNC(=O)c1ccccc1OCc1ccccc1)c1ccccc1O` the inhibition was 77.9% (active). With `O=C(O)c1cccc(S(=O)(=O)Nc2ccccc2Cc2ccccc2)c1` the inhibition was 14.3% (inactive). In the case of `CCOc1ccc(/C=N/NC(=O)C(O)c2ccccc2)c(O)c1` (centres undefined), the inhibition is reported as 45.4% (inactive). For `Cc1ccccc1C(=O)N1CCN(c2ccc(NC(=O)c3ccc4c(c3)OCCO4)cc2)CC1`, the inhibition was -3.1% (inactive). With `O=C(O)c1ccc(N/N=C/c2ccc(OC(=O)c3ccccc3Cl)cc2)cc1` the inhibition was 7.7% (inactive). For `Cc1ccc(-c2n[nH]c(=S)n2/N=C/c2ccncc2)cc1`, the inhibition was 4.6% (inactive).
